Assay results reported in the supplement of paper PMC3334620.
In all, about 33,000 sequences were measured (“E-score (-0.5 to 0.5)”: median about -0.054, highest 2% from about 0.39 on). Many of the other results were omitted from the sample, so the highest values are more common in it than they were.

These sequences were tested against Ylr278c (UniProt Q05854) (assay: PBM E-score (8-mer binding enrichment) (E-score (-0.5 to 0.5)); higher = stronger / more preferred TF binding). Conditions: protein concentration: 200 nM; construct: GST-DNA-binding domain.
UniProt Q05854, sequence (Q05854 whole entry, the tested form may be a part): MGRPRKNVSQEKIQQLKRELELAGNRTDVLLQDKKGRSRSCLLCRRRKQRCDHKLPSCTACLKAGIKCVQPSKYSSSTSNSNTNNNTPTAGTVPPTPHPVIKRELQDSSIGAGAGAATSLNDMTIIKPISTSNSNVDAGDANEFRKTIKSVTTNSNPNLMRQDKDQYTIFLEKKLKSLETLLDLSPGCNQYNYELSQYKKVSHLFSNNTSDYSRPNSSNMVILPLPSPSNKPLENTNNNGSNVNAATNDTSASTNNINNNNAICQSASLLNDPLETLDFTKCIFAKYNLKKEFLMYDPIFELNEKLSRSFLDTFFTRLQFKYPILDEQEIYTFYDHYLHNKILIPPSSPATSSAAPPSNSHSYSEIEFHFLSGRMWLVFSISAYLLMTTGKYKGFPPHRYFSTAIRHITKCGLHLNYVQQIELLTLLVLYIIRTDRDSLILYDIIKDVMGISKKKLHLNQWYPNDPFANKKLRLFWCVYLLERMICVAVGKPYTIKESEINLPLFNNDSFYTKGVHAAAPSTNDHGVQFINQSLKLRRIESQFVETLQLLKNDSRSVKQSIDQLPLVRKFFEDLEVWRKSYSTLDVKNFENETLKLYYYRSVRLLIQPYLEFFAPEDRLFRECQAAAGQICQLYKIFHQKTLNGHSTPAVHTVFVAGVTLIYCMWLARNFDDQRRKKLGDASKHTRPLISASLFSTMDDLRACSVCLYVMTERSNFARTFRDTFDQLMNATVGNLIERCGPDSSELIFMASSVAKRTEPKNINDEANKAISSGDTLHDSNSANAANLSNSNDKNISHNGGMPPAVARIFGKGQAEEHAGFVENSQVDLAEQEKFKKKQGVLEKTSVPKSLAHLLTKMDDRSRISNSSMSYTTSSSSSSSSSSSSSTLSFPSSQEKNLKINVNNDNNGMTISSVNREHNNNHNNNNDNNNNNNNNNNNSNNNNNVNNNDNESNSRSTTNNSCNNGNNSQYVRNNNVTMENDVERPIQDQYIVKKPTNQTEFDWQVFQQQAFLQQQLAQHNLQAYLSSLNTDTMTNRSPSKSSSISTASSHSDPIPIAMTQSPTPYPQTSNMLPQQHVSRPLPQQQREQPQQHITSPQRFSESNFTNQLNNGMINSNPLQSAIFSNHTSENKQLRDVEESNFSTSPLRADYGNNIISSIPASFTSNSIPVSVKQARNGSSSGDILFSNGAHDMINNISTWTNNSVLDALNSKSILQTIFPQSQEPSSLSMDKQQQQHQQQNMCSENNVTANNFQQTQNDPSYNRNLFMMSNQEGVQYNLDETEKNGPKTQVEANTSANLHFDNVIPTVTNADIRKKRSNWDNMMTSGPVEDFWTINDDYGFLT
Experimental: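 Universal 'all 10-mer' protein binding microarrays (Agilent AMADID 015681) probed with GST-tagged S. cerevisiae TFs (full-length or DBD) made by in vitro transcription/translation (PURExpress), about 100-200 nM. Bound TF was detected with fluorescent anti-GST. Each ungapped 8-mer (which stands for itself and its reverse complement) is scored by the PBM enrichment score (E-score), a modified Wilcoxon-Mann-Whitney statistic from -0.5 to +0.5, computed with the Universal PBM Analysis Suite. Scale: above 0.35 generally sequence-specific binding.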

| Sequence | PBM E-score |
| --- | --- |
| AGTTCATA | -0.0477 |
| GATTGCAC | 0.0435 |
| ACCGGTAA | 0.297 |
| GACTTTAA | -0.0643 |
| AAATCGGT | 0.148 |
| ATAAGTTG | -0.0479 |
| TCCGGTAA | 0.44 |
| AATCTCCC | 0.0563 |
| AGGAGGAG | -0.212 |
| CATTCCTA | -0.212 |
| GCGGAACA | 0.344 |
| CACGCTCC | 0.129 |
| CACCGGCG | 0.383 |
| ATACGGTG | 0.0149 |
| CCCTCAGC | -0.0523 |
| TGGGAGAA | -0.208 |
| GCTCCATA | -0.175 |
| ACTCCGAG | 0.478 |
| AGAAATCG | 0.0562 |
| GCCGCGGC | 0.406 |
| CCGATTTA | 0.396 |
| AAGTCGAG | -0.374 |
| AGGAGCTC | -0.122 |
| CAGTGCGG | 0.257 |
| ACCTCCGT | 0.383 |

| Sequence | PBM E-score |
| --- | --- |
| ACTGTTCA | -0.122 |
| CAGGAAAA | 0.00343 |
| TTACGGAA | 0.283 |
| GCAGTCGA | -0.0263 |
| CCGGATAA | 0.417 |
| ACGGATTA | 0.205 |
| AATTCCCT | -0.103 |
| CCTCCAAA | -0.14 |
| TCCTCCAA | -0.245 |
| TACTCCAA | -0.243 |
| CTAGATAG | -0.28 |
| ATCTCTGG | -0.239 |
| GGGATGAC | 0.0341 |
| ATTTCGGA | 0.45 |
| CGCGTCCA | 0.0142 |
| AGCCCTTA | -0.232 |
| GACCCGGA | 0.391 |
| CTCCGAAC | 0.457 |
| ATCCGAAG | 0.301 |
| GGACCGGA | 0.442 |
| TCTGCACA | 0.0219 |
| ATATTTTC | 0.0689 |
| GAAAGCAA | 0.145 |
| CTCCGTTC | 0.394 |
| AATCCTGG | -0.0892 |

| Sequence | PBM E-score |
| --- | --- |
| GGGCGAAC | 0.0496 |
| AATACCGC | 0.268 |
| AAACAGAA | -0.207 |
| TAACTTGA | -0.237 |
| AGCTCCAC | -0.0221 |
| AGTCCGAC | 0.431 |
| CGGAATAG | 0.391 |
| CTCTGATC | -0.271 |
| ACCCCGGC | 0.355 |
| AACCCCGG | 0.458 |
| GGTTCCGA | 0.384 |
| GTCTAAAC | 0.0271 |
| ACGGAATA | 0.357 |
| TCTGCTCA | -0.298 |
| ACGACACC | 0.0263 |
| AAAGATTG | -0.146 |
| AATAAGAC | -0.228 |
| CGTTTAAC | -0.174 |
| CTCGGAGC | 0.431 |
| GTCCGACA | 0.393 |
| CGGAGTGA | 0.459 |
| CCCCGACC | 0.28 |
| TCCGGCGA | 0.437 |
| ACTAGAAG | -0.121 |
| CGGGGATC | 0.408 |

| Sequence | PBM E-score |
| --- | --- |
| AACGCCGA | 0.433 |
| AATATCTC | 0.0682 |
| CGGTCCGC | 0.38 |
| ATATGCTA | -0.0729 |
| GAGCGGCA | 0.207 |
| CCGGCGGC | 0.407 |
| AAGAGAGT | -0.0766 |
| AACCCAGG | -0.176 |
| CTTACCTC | -0.0434 |
| GAGTCGAC | 0.00525 |
| AGCTCCTG | -0.0626 |
| GAATCGCA | -0.0817 |
| GTAGAAGA | -0.177 |
| CAGGCTGG | -0.0868 |
| AACACCTC | -0.251 |
| AAACCCTC | -0.0128 |
| GCGGGGTA | 0.323 |
| GGACTGAA | -0.00012 |
| AAAATGGT | 0.184 |
| CTCTCTTA | -0.169 |
| CAATGCCG | 0.365 |
| CGGAGTAG | 0.465 |
| GGGAAATA | 0.0851 |
| TAACAACA | -0.124 |
| CTCCGCAG | 0.418 |

| Sequence | PBM E-score |
| --- | --- |
| GCCTCCAA | -0.134 |
| ATCTCCCA | 0.0776 |
| CGTCCGCA | 0.246 |
| ACGGACAT | 0.392 |
| CTTCCGCA | 0.198 |
| CCCTCTAG | -0.311 |
| AGGTCCCA | -0.224 |
| GTATGGCA | -0.204 |
| GAAAGTAA | -0.0679 |
| CGGACCCC | 0.365 |
| ATGTCGGA | 0.397 |
| CTATAGAC | -0.167 |
| AAGCGGCG | 0.222 |
| CATTTGAG | -0.0532 |
| GGCTCCGA | 0.393 |
| CGGCATTA | 0.405 |
| GCCGCCGA | 0.338 |
| ACCACGGA | 0.341 |
| CGCCGGAC | 0.447 |
| CTGCCGGA | 0.355 |
| AACCTCAT | -0.143 |
| CGGATCCC | 0.402 |
| TATCCGGA | 0.469 |
| AGTCTTTG | -0.289 |
| GGAATTCC | 0.441 |

| Sequence | PBM E-score |
| --- | --- |
| CGCCAAAC | 0.0632 |
| AGGATTCC | -0.00339 |
| CCCCCGAC | 0.228 |
| CCCCCGGG | 0.296 |
| GTCGGGCA | 0.0838 |
| GGTGTGAC | -0.172 |
| ACTCCGGG | 0.481 |
| TGATCTAA | -0.15 |
| CCACGGAG | 0.418 |
| TCCAGAGA | -0.212 |
| CGGCGTTC | 0.378 |
| AGGACTCC | 0.0662 |
| CGACTGCC | 0.0706 |
| TCTCCTAA | -0.144 |
| CATCCGAA | 0.303 |
| AACTGGGG | 0.00524 |
| GACGCGGC | 0.079 |
| GTCCGGCA | 0.41 |
| ACTGATGC | -0.0244 |
| ACACCGCC | 0.199 |
| AACACCGC | 0.27 |
| CAGTGTTC | -0.0124 |
| ACCGGGGG | 0.293 |
| CCGATCCA | 0.208 |
| CGATTCCA | 0.056 |

| Sequence | PBM E-score |
| --- | --- |
| GCGGCGAA | 0.378 |
| GCCCATAC | -0.275 |
| CTCCGATA | 0.462 |
| AGGATTTA | 0.00139 |
| CAGAGTAG | -0.16 |
| CCTTCGAG | -0.0791 |
| ACGGACTA | 0.315 |
| GGTTGATA | -0.0138 |
| AGGAGAAG | -0.151 |
| CCCGAGGA | 0.061 |
| AGGAACTA | -0.0554 |
| AGTAGATG | -0.0703 |
| CGCCGGAA | 0.432 |
| ACTGGTGC | -0.0757 |
| ATCCCCCC | -0.298 |
| CTTCAACC | -0.0749 |
| AAGGGAAT | -0.149 |
| CCACGGAA | 0.34 |
| AACATAGC | -0.0617 |
| GGCGGACC | 0.413 |
| TTCCGCAA | 0.298 |
| ATCGCGTC | -0.0429 |
| ATGCACCG | 0.178 |
| AAATCCGG | 0.474 |
| TCGCGGAA | 0.342 |

| Sequence | PBM E-score |
| --- | --- |
| GCTGAACA | -0.153 |
| GCGCGGGA | 0.248 |
| AGTCAGTA | 0.00611 |
| AGCCGGCA | 0.33 |
| AAACTCCG | 0.496 |
| AGCCGGGC | 0.167 |
| CGCCGTAC | 0.163 |
| CACTTGCC | 0.0403 |
| ACCGGATG | 0.279 |
| AAGGTGGG | -0.161 |
| AAGTTCCT | -0.0671 |
| CCCACTGA | -0.155 |
| CCTAGCAG | -0.268 |
| ACTCAAAG | -0.129 |
| ATCTCCAA | -0.0722 |
| AGGCCCCT | -0.194 |
| CAGCCGGC | 0.296 |
| CGCCGGCG | 0.463 |
| ACGATCCG | 0.283 |
| ATCTCCCG | 0.301 |
| CATTCCGA | 0.391 |
| CGGGATTA | 0.406 |
| CTAGCAGA | -0.195 |
| CTCACCTC | -0.0994 |
| AAGCTGCC | -0.234 |

| Sequence | PBM E-score |
| --- | --- |
| GACAGTCC | 0.0326 |
| ATCCGTGC | 0.125 |
| ATCCCGTG | 0.212 |
| CTATAAAG | 0.0306 |
| ATGCTCCC | -0.0848 |
| TCCCGGAA | 0.44 |
| CGGGAACA | 0.192 |
| CAACCGGG | 0.215 |
| GGCTAGAA | 0.0303 |
| TCGGGAAA | 0.35 |
| GAGCTGGA | 0.0426 |
| ATCCGAGG | 0.274 |
| AATCCGGT | 0.442 |
| CTTAGGTA | -0.0818 |
| CGGATTCA | 0.161 |
| ATATGATA | 0.0821 |
| ACGCATGC | -0.0181 |
| GCCGGAAA | 0.428 |
| ACCGAACA | 0.0403 |
